Assay results as given in PubChem BioAssay (NCI).
About 83,000 compounds went through this panel and 20% of them were active in at least one assay; those are over-represented in the sample as a whole.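 Activity criterion: percent growth below 10, measured after cells in 96-well plates were exposed to a single compound concentration for 48 hours.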 A number with no mark means an inactive call. The source made the active and inactive calls.

What was measured:
Assay in all cases: NCI-60 one-dose screen, 48 h (100 = growth as untreated, 0 = no growth, -100 = all killed)
Conditions in all cases: 10 µM unless noted
[1] = system: HCT-15 colon
[2] = system: HT29 colon
[3] = system: SNB-19 CNS
[4] = system: U251 CNS
[5] = system: PC-3 prostate
[6] = system: SK-MEL-5 melanoma
[7] = system: UACC-62 melanoma
[8] = system: LOX IMVI melanoma
[9] = system: SK-MEL-28 melanoma

CC[C@H](Nc1ncnc(N)c1C(N)=O)c1nc2cccc(NCc3ccc(C(=O)NO)cc3)c2c(=O)n1-c1ccccc1
growth [1]: 105%
growth [2]: 88.7%
growth [3]: 68.2%
growth [4]: 52.9%
growth [5]: 92.1%
growth [6]: 87.9%
growth [7]: 63.3%
growth [8]: 103%
growth [9]: 69.2%

NS(=O)(=O)c1ccc(-n2ncc3c(=O)[nH]c(CN4CCN(c5cc6c(cc5F)c(=O)c(C(=O)O)cn6C5CC5)CC4)nc32)cc1
growth [1]: 89.7%
growth [2]: 101%
growth [3]: 94.9%
growth [4]: 102%
growth [5]: 82.5%
growth [6]: 96.7%
growth [7]: 74%
growth [8]: 97.2%
growth [9]: 93.5%

CCCCCCCCCCCCNC(=O)[C@H]1CSC(c2ccc(OC)c(F)c2)N1 (some centres not stated)
growth [1]: -82.3% (active)
growth [2]: -83.1% (active)
growth [3]: -92.6% (active)
growth [4]: -93.4% (active)
growth [5]: -93.8% (active)
growth [6]: -98.1% (active)
growth [7]: -95% (active)
growth [8]: -89.6% (active)
growth [9]: -92.6% (active)
